# High-throughput results from PubChem BioAssay.
# CHX counter: counter-screen for Shiga toxin inhibitors: cycloheximide protein synthesis inhibition; cell reporter, cycloheximide protein synthesis inhibition counterscreen; AID 2314; max response, %; hit rate 12% among 300,000; in the data active = max response mostly above about 13%, no sharp cut-off; inactive = mostly below about 14%; note: read at 38.3 µM for the half of the compounds with a filed dose; 0% is about no effect
# LASV entry inh: blocks Lassa virus binding to or entry into cells; Lassa virus pseudotype entry inhibition, cell reporter; Potency, µM (series often up to 37.9 µM), inactives show at the highest dose activity change, negative = inhibition, hits mostly inhibitors; hit rate 1.2% among 300,000; calls by dose curve; tested in HEK293 cells; note: potency is the fitted concentration of half-maximal effect; % is set by controls: 0 for no effect and ±100 for the full control effect; nearly all actives have a fitted effect of over 50% in size
# Marburg entry inh: inhibitors of Marburg virus binding or cell entry. hit rate 1.8% among 300,000. AID 540276. Potency, µM (top dose mostly 37.8 µM), inactives show at the highest dose activity change, negative = inhibition, most hits filed as inhibitors. Marburg virus pseudotyped entry inhibition, cell reporter; calls by dose curve; tested in HEK293 cells; note: potency is the fitted concentration of half-maximal effect; % is set by controls: 0 for no effect and ±100 for the full control effect
# Shiga inhibitor: Shiga toxin inhibition | Vero cells, Shiga toxin protein synthesis inhibition reporter | inhibition, % at 38.7 µM | hit rate 9.2% among 290,000 | AID 2315; in the data active = inhibition mostly above about 28%, no sharp cut-off; inactive = mostly below about 43%; note: 0% is about no effect
# An asterisk follows results filed as active; u = inconclusive; x = no result shown; [ ] = another dose, or the depositor's remark. A selection: hits, their analogues and other compounds. The true share with any hit is near 12%.
SMILES,CHX counter,LASV entry inh,Marburg entry inh,Shiga inhibitor
Cc1ccc(-c2ocnc2C(=O)Nc2nc(C)cs2)cc1,72*,-3%,-6%,x
O=C(CCCCCN1C(=O)c2ccccc2C1=O)Nc1ccc(C(=O)O)cc1,3,x,x,-4
CC(C)CC(=O)Nc1nnc(SCC(=O)NCC2CCCO2)s1 (stereo not given),-2,6%,29%,13
COc1cccc(-n2nnnc2S(C)(=O)=O)c1,13,8.9µM*,u,-13
Fc1cccc(Cl)c1CNc1ccc(N2CCCC2)cc1,29*,u,-22%[46.1 µM],22
Brc1ccc2[nH]c3c(N4CCc5ccccc5C4)ncnc3c2c1,49*,-28%,u,72*
O=C(OCc1nnc(-c2ccccc2)o1)C1=COCCO1,22*,u,-2%[46.1 µM],25
N#CC1=C(N)N2C(=C(C#N)C13CCCC3)Nc1ccccc12,8.8*,12%,-23%[46.1 µM],51*
Cc1ccc(OCc2nnc(SCC(=O)c3ccccc3)n2Cc2ccco2)cc1,13,u,u,28
CCOc1ccc(NC(=NCc2ccc3c(c2)OCO3)SC2CC(=O)N(c3ccc(C(=O)O)cc3)C2=O)cc1 (stereo not given),0,u,-12%,-3
Nc1nonc1C(=O)NCCNCc1ccc(Cl)c(Cl)c1,x,14%[46.1 µM],4%[46.1 µM],x
Cc1ccc(C2CC(c3cccs3)=NN2C(=O)CCl)cc1 (stereo not given),43*,u,u,43*
CC(C)c1ccc(-n2nc3ccc(N)cc3n2)cc1,68*,u,u,77*
CCN(CC(=O)Nc1ccc(OC)cc1)CC(=O)Nc1ccc(Cl)cc1F,-2,-21%,-1%,13
Cc1ccc(NC(=O)COC(=O)c2ccnn2C)cc1,32*,18%,0%,93
Cn1cc(C(=O)CCl)c2ccccc21,2,u,16µM*,3
O=C(CSc1nc2c(oc3ccccc32)c(=O)n1Cc1ccco1)Nc1ccccc1Cl,x,x,-7%[46.1 µM],x
O=[N+]([O-])c1cc([N+](=O)[O-])c(Oc2cccnc2Br)cc1NN1CCCCC1,-2,x,x,-5
O=C(CC(c1ccco1)S(=O)(=O)c1ccccc1)c1ccc(F)cc1 (stereo not given),25*,7%,4%,39*
CCOC(=O)C1CCN(C(=O)Cn2ncc3c4ccccc4n(C)c3c2=O)CC1,x,-7%[46.1 µM],-29%[46.1 µM],x
Cc1nn(Cc2ccc(F)cc2)c(Cl)c1/C=N/NC(=O)c1ccccc1,18*,u,1%[46.1 µM],39
CCN(C(=O)c1cc2cccc(OC)c2oc1=O)c1ccccc1,53*,4%,1%,168*
Cc1ccccc1C(=O)N1CCN(c2ccc(NC(=S)NC(=O)c3cccs3)cc2)CC1,13,x,x,-6
Fc1ccc(-n2nnc(-c3ccccc3Br)n2)cc1,3,-16%[46.1 µM],-7%[46.1 µM],-2
Cc1ccc(CC(=O)Nc2c(C(=O)N3CCN(c4ccccc4)CC3)oc3ccccc23)cc1,x,-29%[46.1 µM],u,x
SMILES,CHX counter,LASV entry inh,Marburg entry inh,Shiga inhibitor
COc1ccc(-c2csc(=NCCO)n2-c2ccccc2)cc1,17*,-29%[46.1 µM],u,71*
CC/C(C)=N/Nc1nc(-c2cc3cccc(OC)c3oc2=O)cs1,47*,-8%,u,53*
Cc1cc(C)cc(NC(=O)CSc2nnc(-c3cc4occc4n3C)n2-c2ccccc2C)c1,x,-9%[46.1 µM],x,x
O=C(O)CCC(=O)Nc1nnc(C(F)(F)F)s1,-3,-3%,8%[46.1 µM],-2
Clc1nnc2c3ccccc3ccn12,x,2%,4%,x
C[C@@H]1Cc2c(Cl)cc(C(=O)N[C@H](Cc3ccccc3)C(=O)O)c(O)c2C(=O)O1,-4,x,x,-6
CN(C)/C=N/c1c(C#N)cnn1-c1nc2ccccc2s1,44*,9%,4%,87*
O=C(O)CC(C(=O)O)c1ccc(OCCCCOc2ccc(C(CC(=O)O)C(=O)O)cc2)cc1 (stereo not given),-3,x,x,-8
CCOCC(=O)N1CCc2ccccc21,1,4%,u,17
Nc1nc(-c2ccccc2)cc(N2CCCCC2)n1,3,u,u,6
CCOC(=O)/C(=C/c1ccc(OC(=O)c2ccccc2)cc1)C(C)=O,7,3%,-5%,39*
CC1CC(C)CN(c2ncc3c(n2)CC(c2ccccc2)CC3=O)C1 (stereo not given),-5,2.8µM*,-15%,7
COc1cc(C2NC(=S)NC(C)=C2C(=O)Nc2cc(C)cc(C)c2)ccc1O (stereo not given),-2,x,x,31
COc1cccc(-c2cc3nc4c(c(NCC(C)(C)CN(C)C)n3n2)CCCC4)c1,-2,u,u,-10
N/C(CN1CCCC1=O)=N\OC(=O)c1ccc(Cl)c(Cl)c1,23*,18%,18%,-6
COc1ccc2nc(NC(=O)CN3CCOCC3)sc2c1,58*,4%,u,24
COc1ccc2cc(C#N)c(SCC(=O)N3CCCC3)nc2c1,3,-8%,u,14
O=C(Nc1ccc(F)cc1)c1cc(-c2ccccc2)no1,-4,x,x,31
